From PubChem BioAssay (NCATS) come the findings set out here.

Values without a mark were called inactive. For some of these results: Results with a measured potency or affinity are listed apart. Active and inactive are the calls of the source.

For assay [1] the following is noted: Ebola virus entry assay, green fluorescence channel.
For assay [2] the following is noted: Ebola virus entry assay, blue channel fluorescence.
The conditions of assay [3]: Ebola virus entry assay, green fluorescence channel. The source holds these as a separate data set.
The conditions of assay [4]: Ebola virus entry assay, ratio channel readout.
For assay [5] the following is noted: Ebola virus entry assay, blue channel fluorescence. This is another data set of the same source.
For assay [6] the following is noted: Ebola virus entry assay, ratio channel.
For assay [7] the following is noted: Ebola virus entry assay, blue channel fluorescence. The source holds these as a separate data set.
For assay [8] the following is noted: Ebola virus entry assay, reporter ratio channel; AC50: Channel type: primary unless noted; outcome: Channel type: primary unless noted.
Wherever efficacy is given: 0% is about no effect.

The term AC50 denotes the concentration giving half of the maximal activity seen. As for `COc1cc2nc(N(C)CCCNC(=O)C3CCCO3)nc(N)c2cc1OC` (configuration not stated), the efficacy in assay [1] is 46.7%. Moreover, the call in assay [2], in assay [3], in assay [4], in assay [6] and in assay [7] was inactive. Besides, the half-maximal activity concentration (AC50) in assay [5] was 39.8 µM (active); in assay [8], 35.5 µM (active).
In the case of `COc1cc2ncnc(Nc3ccc(F)c(Cl)c3)c2cc1OCCCN1CCOCC1`, the efficacy in assay [1] is 41.5%. In addition, the AC50 in assay [2] was 15.8 µM (active); in assay [5] it was 2.82 µM (active); in assay [6], 2.51 µM (active); in assay [8] it was 2.51 µM (active). Moreover, the call in assay [3] and in assay [4] was inactive.
With `CN1CCC(=C2c3ccccc3C=Cc3ccccc32)CC1`, in assay [1], the efficacy is 67.2%. Further, the outcome in assay [2], in assay [3] and in assay [4] was inactive. Also, the results for the AC50 in assay [5], in assay [6] and in assay [8] were 11.2 µM (active), 10 µM (active) and 10 µM (active), respectively.
With `O[C@@H](CNC[C@H](O)[C@H]1CCc2cc(F)ccc2O1)[C@@H]1CCc2cc(F)ccc2O1`, the efficacy in assay [1] is -189%. Besides, the AC50 in assay [2] was 11.2 µM (active); in assay [5], 7.94 µM (active); in assay [6], 3.55 µM (active); in assay [8], 3.55 µM (active). The result in assay [3] and in assay [4] was inactive.
As to `Cc1ccc(-c2cc(C(F)(F)F)nn2-c2ccc(S(N)(=O)=O)cc2)cc1`, the efficacy in assay [1] is 26.9%. The compound was called inactive in assay [2], in assay [3], in assay [4] and in assay [6]. Besides, the AC50 in assay [5] and in assay [8] was 39.8 µM (active) each time.
Consider `CN1C[C@H]2c3ccccc3Oc3ccc(Cl)cc3[C@@H]2C1`, for which the efficacy in assay [1] was 60.4%. Further, the compound was classed as inactive in assay [2], in assay [3] and in assay [4]. Moreover, the half-maximal activity concentration (AC50) is 22.4 µM (active) in assay [5], 14.1 µM (active) in assay [6] and 14.1 µM (active) in assay [8].
For `CC[C@@H]([C@H](C)O)n1ncn(-c2ccc(N3CCN(c4ccc(OC[C@@H]5CO[C@@](Cn6cncn6)(c6ccc(F)cc6F)C5)cc4)CC3)cc2)c1=O`, in assay [1], the efficacy is 27.6%. Moreover, the concentration at half-maximal activity (AC50) in assay [2] was 10 µM (active); in assay [5] it was 4.47 µM (active); in assay [6], 3.98 µM (active); in assay [8] it was 3.98 µM (active). The compound was called inactive in assay [3] and in assay [4].
As to `C=C1C[C@@H]2[C@H](CC[C@]3(C)C(=O)CC[C@@H]23)[C@@]2(C)C=CC(=O)C=C12`, in assay [1], the efficacy was 112%. For the same compound, the result in assay [2], in assay [3] and in assay [4] was inactive. Moreover, the AC50 in assay [5] was 28.2 µM (active); in assay [6] it was 25.1 µM (active); in assay [8], 25.1 µM (active).
As for `CN(C)CC/C=C1\c2ccccc2COc2ccccc21`, the efficacy in assay [1] was 117%. Also, the call in assay [2], in assay [3] and in assay [4] was inactive. Further, the concentration at half-maximal activity (AC50) in assay [5] was 20 µM (active); in assay [6], 14.1 µM (active); in assay [8] it was 14.1 µM (active).
In the case of `Cc1ccccc1C(OCCN(C)C)c1ccccc1` (configuration not stated), in assay [1], the efficacy is 62.3%. Moreover, the half-maximal activity concentration (AC50) in assay [2] is 10 µM (active); in assay [5] it was 7.94 µM (active); in assay [6], 8.91 µM (active); in assay [8], 8.91 µM (active). For the same compound, the outcome in assay [3] and in assay [4] was inactive.
On to `CC(CN(C)C)CN1c2ccccc2CCc2ccccc21` (configuration not stated), for which the efficacy in assay [1] is 31.5%. In addition, the result in assay [2] and in assay [3] was inactive. Also, the concentration at half-maximal activity (AC50) in assay [4] is 14.1 µM (active); in assay [5], 7.94 µM (active); in assay [6], 6.31 µM (active); in assay [8] it was 6.31 µM (active).
For the compound `CN1CCc2cccc3c2[C@H]1Cc1ccc(O)c(O)c1-3`, the efficacy in assay [1] was 61.6%. For the same compound, the compound was called inactive in assay [2], in assay [3] and in assay [4]. Moreover, the AC50 in assay [5], in assay [6] and in assay [8] was 28.2 µM (active) in each case.
`CCN(CC)CCCC(C)Nc1ccnc2cc(Cl)ccc12` (configuration not stated): in assay [1], the efficacy was 34.3%. The AC50 was 3.98 µM (active) in assay [2]; 2.82 µM (active) in assay [4]; 1.26 µM (active) in assay [5]; 1.12 µM (active) in assay [6]; 1.12 µM (active) in assay [8]. In assay [3], the compound was called inactive.
For `CN1CCN(C2=Nc3cc(Cl)ccc3Nc3ccccc32)CC1`, the efficacy in assay [1] was 95.2%. In addition, the outcome in assay [2], in assay [3] and in assay [4] was inactive. For the same compound, the AC50 was 15.8 µM (active) in assay [5], 14.1 µM (active) in assay [6] and 14.1 µM (active) in assay [8].
Consider `COC(=O)C1=C(C)NC(C)=C(C(=O)OCCN(C)Cc2ccccc2)C1c1cccc([N+](=O)[O-])c1` (configuration not stated), for which the efficacy in assay [1] was -75%. In addition, the outcome in assay [2], in assay [3] and in assay [4] was inactive. The concentration at half-maximal activity (AC50) was 12.6 µM (active) in assay [5], 10 µM (active) in assay [6] and 10 µM (active) in assay [8].
`CC(C)NCC(O)COc1ccc(CCOCC2CC2)cc1` (configuration not stated): the efficacy in assay [1] was 65%. The compound was called inactive in assay [2], in assay [3] and in assay [4]. Also, the concentration at half-maximal activity (AC50) in assay [5] was 14.1 µM (active); in assay [6], 11.2 µM (active); in assay [8] it was 11.2 µM (active).
In the case of `CN(C)CCC=C1c2ccccc2C=Cc2ccccc21`, in assay [1], the efficacy was 108%. The compound was classed as inactive in assay [2], in assay [3] and in assay [4]. Besides, the values for the AC50 in assay [5], in assay [6] and in assay [8] were 11.2 µM (active), 10 µM (active) and 10 µM (active), respectively.
On to `C[C@@H](O[C@H]1OCCN(Cc2n[nH]c(=O)[nH]2)[C@H]1c1ccc(F)cc1)c1cc(C(F)(F)F)cc(C(F)(F)F)c1`, for which the efficacy in assay [1] is 67.5%. Also, the call in assay [2], in assay [3] and in assay [4] was inactive. The AC50 in assay [5], in assay [6] and in assay [8] was 28.2 µM (active) throughout.
